The values below come from the supplement of paper PMC3334620.

The full ranking holds about 33,000 sequences; the median of “E-score (-0.5 to 0.5)” is about -0.056, and the highest 2% start at about 0.38. What follows is part of a selection rich in the highest values, with near analogues and random picks from the rest.

Chain of UniProt P50104 (P50104 whole entry, the tested form may be a part): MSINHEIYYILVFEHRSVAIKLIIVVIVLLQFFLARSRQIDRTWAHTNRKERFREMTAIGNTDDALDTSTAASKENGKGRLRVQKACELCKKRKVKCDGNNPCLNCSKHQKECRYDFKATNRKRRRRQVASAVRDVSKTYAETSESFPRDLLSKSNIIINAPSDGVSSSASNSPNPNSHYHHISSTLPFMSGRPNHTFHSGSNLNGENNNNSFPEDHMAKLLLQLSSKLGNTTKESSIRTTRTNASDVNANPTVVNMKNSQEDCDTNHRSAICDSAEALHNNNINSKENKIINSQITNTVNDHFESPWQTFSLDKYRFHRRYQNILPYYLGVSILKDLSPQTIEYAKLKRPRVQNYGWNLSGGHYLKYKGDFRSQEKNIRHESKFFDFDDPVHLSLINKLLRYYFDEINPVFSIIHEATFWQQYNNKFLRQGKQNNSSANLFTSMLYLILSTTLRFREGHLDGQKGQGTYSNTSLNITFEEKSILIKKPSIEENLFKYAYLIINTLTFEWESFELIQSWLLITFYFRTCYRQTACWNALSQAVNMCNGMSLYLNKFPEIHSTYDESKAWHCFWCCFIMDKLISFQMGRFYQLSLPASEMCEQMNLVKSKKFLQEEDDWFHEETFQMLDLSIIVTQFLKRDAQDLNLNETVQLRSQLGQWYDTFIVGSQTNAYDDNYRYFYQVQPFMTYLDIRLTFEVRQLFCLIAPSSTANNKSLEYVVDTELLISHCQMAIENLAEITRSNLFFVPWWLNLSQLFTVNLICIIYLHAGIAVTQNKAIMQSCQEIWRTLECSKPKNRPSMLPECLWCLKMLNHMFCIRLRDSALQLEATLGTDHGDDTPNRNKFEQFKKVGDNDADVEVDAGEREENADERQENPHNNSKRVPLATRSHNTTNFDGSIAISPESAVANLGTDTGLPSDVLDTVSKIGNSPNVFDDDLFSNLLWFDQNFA

This assay concerns the target Stb4 (UniProt P50104). Kind of assay: PBM E-score (8-mer binding enrichment) (E-score (-0.5 to 0.5)); higher = stronger / more preferred TF binding. Particulars: protein concentration: 200 nM; construct: GST-DNA-binding domain. The gist of the method:
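Yeast transcription factors, full-length or as DNA-binding domains, were expressed with a GST tag using PURExpress in vitro transcription/translation. At about 100-200 nM they were applied to universal all-10-mer Agilent arrays, double-stranded by primer extension on fresh or once-stripped slides. Fluorescent anti-GST detected bound protein, and masliner normalised the scans. E-scores for ungapped eight-base words, pooled with reverse complements, came from the Universal PBM Analysis Suite.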
Regarding GAGCATCA, the “PBM E-score” value is -0.181.

As for AAAGGGTC, the “PBM E-score” value is -0.0434.

Take AGATTCCT: the “PBM E-score” value was -0.216.

Regarding CATCGGGC, the “PBM E-score” value is 0.181.

For AGGCTCGC, the “PBM E-score” value is -0.00633.

With AAGCTCGA, the “PBM E-score” value was 0.0225.

For the sequence CAGATCCA, the “PBM E-score” value is 0.0283.

On to AGTATCCA, for which the “PBM E-score” value is 0.0731.

On to AATGCCGG, for which the “PBM E-score” value came out at 0.313.

Consider CGCGGATC, for which the “PBM E-score” value was 0.263.

Regarding ACCACTAA, the “PBM E-score” value is -0.0511.

For AGACTGAG, the “PBM E-score” value is -0.107.

With CCCAGTGC, the “PBM E-score” value is -0.0453.

For CAGAATAA, the “PBM E-score” value is -0.0851.

On to CACGGAGA, for which the “PBM E-score” value is 0.14.

For AACGGATG, the “PBM E-score” value was determined as 0.304.

Regarding GACGAAAA, the “PBM E-score” value is 0.0557.

In the case of AGCCGGAA, the “PBM E-score” value was found to be 0.395.

Consider CCCGGGAA, for which the “PBM E-score” value was 0.355.

With AGTTTGAG, the “PBM E-score” value was -0.092.

For the sequence CGGATAGC, the “PBM E-score” value is 0.394.

Regarding GCTCGGGA, the “PBM E-score” value stood at 0.464.

Consider GTGTCGTA, for which the “PBM E-score” value is -0.0741.

For CTTCCCGC, the “PBM E-score” value amounted to 0.2.

Regarding ACCTTCCC, the “PBM E-score” value is 0.0875.

Regarding TCCTCCAA, the “PBM E-score” value was -0.181.

Take ATCGACGC: the “PBM E-score” value worked out at -0.126.

In the case of CAATGTCC, the “PBM E-score” value was 0.00172.

CACTCGGC: the “PBM E-score” value was 0.402.

CCTTTTCC: the “PBM E-score” value was 0.0594.

Regarding AAGTCTTC, the “PBM E-score” value was -0.108.

Regarding TGAAACAA, the “PBM E-score” value was -0.124.

As to ATAACCGG, the “PBM E-score” value amounted to 0.281.

Regarding CCATTGAC, the “PBM E-score” value is -0.243.

Turning to ATCCGAGA, the “PBM E-score” value turned out to be 0.471.

With CGGTAGGA, the “PBM E-score” value came out at 0.136.

Take AGTATCCC: the “PBM E-score” value is -0.0361.

Turning to GTTTCCCA, the “PBM E-score” value came out at -0.0576.

With GTGTGCAA, the “PBM E-score” value amounted to -0.127.

Regarding ATGGTCGC, the “PBM E-score” value was determined as -0.0565.

With GCCGAGAC, the “PBM E-score” value was determined as 0.392.

Take CCGCCGCA: the “PBM E-score” value is 0.0672.

For the sequence CGGATACG, the “PBM E-score” value is 0.409.

For the sequence AACTTCGC, the “PBM E-score” value stood at -0.041.

AGGTACGA: the “PBM E-score” value is -0.0929.

Regarding CCACTGCA, the “PBM E-score” value stood at -0.135.

With CCAAACAG, the “PBM E-score” value is -0.345.

Take ACTCCGTA: the “PBM E-score” value is 0.0548.

For the sequence ATGCGGAA, the “PBM E-score” value stood at 0.332.

Regarding AGCCGCGG, the “PBM E-score” value turned out to be 0.315.

Consider CCGAGCTC, for which the “PBM E-score” value came to 0.435.

For the sequence CTATCCCC, the “PBM E-score” value stood at -0.0734.

Take GAGTCCCC: the “PBM E-score” value came to -0.0682.

Consider AACCGAAG, for which the “PBM E-score” value was 0.362.

For ACGGTGTC, the “PBM E-score” value was 0.0812.

As for TGGATAAA, the “PBM E-score” value was found to be 0.027.

For the sequence GCTCCGAC, the “PBM E-score” value was determined as 0.238.

With CCTCTTTA, the “PBM E-score” value was -0.157.

For the sequence CGGTCCGA, the “PBM E-score” value turned out to be 0.449.

GCCCACGC: the “PBM E-score” value was -0.168.

In the case of CTCCGGTA, the “PBM E-score” value was 0.254.

TATCCGGA: the “PBM E-score” value is 0.46.

Consider AGGGAATA, for which the “PBM E-score” value amounted to 0.0561.

For ACCCGAGT, the “PBM E-score” value is 0.423.

With AGTCTAAC, the “PBM E-score” value is -0.163.

ACAGCCGC: the “PBM E-score” value is 0.105.

In the case of AATCCGGA, the “PBM E-score” value was 0.363.

With CGGATCTA, the “PBM E-score” value worked out at 0.391.

As for TGTAAGAA, the “PBM E-score” value was determined as 0.101.

As to GCCTCGGA, the “PBM E-score” value was determined as 0.444.

As to GATAAGAC, the “PBM E-score” value amounted to 0.0398.

As to CGGACCTC, the “PBM E-score” value is 0.124.

With GATAGTTA, the “PBM E-score” value is 0.0424.

Turning to ATTTCGGC, the “PBM E-score” value is 0.371.

In the case of ACGACGGA, the “PBM E-score” value was 0.22.

Consider CAGCTTTA, for which the “PBM E-score” value is -0.0389.

For the sequence ACCCGACA, the “PBM E-score” value came to 0.402.

Consider ATATAGCC, for which the “PBM E-score” value was 0.183.

Consider CTGAAATC, for which the “PBM E-score” value was found to be -0.0865.

For ATTTCCGG, the “PBM E-score” value came to 0.426.

For the sequence CTGAGGGA, the “PBM E-score” value was -0.284.

Take AATGCGAA: the “PBM E-score” value was 0.0466.

In the case of CCTCTTAC, the “PBM E-score” value is -0.274.

In the case of AGTTAAAA, the “PBM E-score” value was 0.045.

For GTCGGCGA, the “PBM E-score” value was 0.126.

AATCCGAA: the “PBM E-score” value was determined as 0.42.
